esBAF inh – blocks esBAF chromatin remodeling in mouse ES cells. Bmi1-luciferase knock-in reporter, 24 h; 100% = twice the neutral-well signal. reporter increase, % at 12.5 µM. 350,000 compounds, 2% hits. AID 602393; in the data active = activation above about 40%; inconclusive = no clear call, values can overlap the other calls;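 also: 0% = median of the plate's neutral control wells and 100% = double that signal; a rise in the Bmi1 reporter signal indicates esBAF inhibition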
Wnt act – Wnt/beta-catenin pathway activation; Wnt/beta-catenin reporter cell assay, activator, plate reader; activation, % at 9.35 µM; 300,000 compounds, 1.2% hits; AID 743398; in the data active = activation above about 30%, passing the limit was not always enough; inconclusive = no clear call, values can overlap the other calls;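 also: 0% = neutral control wells and 100% = positive control wells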
HSF-1 act – increases HSF-1 driven luciferase reporter signal | NIH3T3-HGL HSF-1 luciferase reporter, MG132, 8 h; 100% = twice DMSO control signal | activation, % at 9 µM | 300,000 compounds, 1.7% hits | AID 504408;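 active = mean replicate activation of at least 50% with a set share of replicates each reaching 50%; inconclusive = only one of those two conditions met; inactive = mean below 50% and too few replicates reaching it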;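 also: 0% = median of the neutral control wells and 100% = twice that signal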
HSF1 inhib – HSF1 inhibition. NIH3T3-HGL HSE-luciferase, MG132-induced, luminescence 8 h; hits give low values. activity change, negative = inhibition, % at 7.5 µM (by protocol). 300,000 compounds, 0.77% hits. AID 2098;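 active = more than half of replicate wells show activity change below -50%, luminescence cut by over half; inconclusive = some wells, but at most half, below -50%; inactive = no replicate well below -50%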;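 also: luciferase reports HSF-1 transcriptional activity via heat shock element; 0% = median of DMSO wells and -100% = zero luminescence signal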
MITF TRPM1 HTS – increases MITF-driven TRPM1 promoter luciferase signal | AID 588334 | 300,000 compounds, 0.75% hits | SK-MEL-5 TRPM1-promoter luciferase, 24 h; % of positive control, neutral wells = 0 | activation, % at 12.5 µM;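 active = mean activation of at least 80% with every replicate also reaching 80%; inconclusive = mean reaches 80% but some replicate falls short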;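 also: 0% = neutral control wells and 100% = parthenolide positive control wells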
An asterisk follows results filed as active; ? = inconclusive; · = not tested or not shown; ! = a repeat was not active. Most compounds without a hit are left out; they make up all but 3.9% or so of the library.

SMILES	esBAF inh	Wnt act	HSF-1 act	HSF1 inhib	MITF TRPM1 HTS
O=C(Nc1ccc2c(c1)OCO2)N[C@H]1CC[C@@H](CCNC(=O)C2CCC2)O[C@H]1CO	4	·	·	·	·
CC1=NN(c2ccccc2)C(=O)C1N=Nc1ccc(N)cc1 (stereo unspecified)	26	·	13	3	13
CCOC(=O)c1c(C)c(C(=O)NCCOC)c(C)n1CC	1	-1	-6	-2	2
Cc1cc2cc(CCNC(=O)c3cccs3)c(=O)[nH]c2cc1C	82*	?	58*	44	·
COc1cc(/C=C2/C(=O)N(c3ccc([N+](=O)[O-])cc3)N=C2N2CCOCC2)ccc1O	9	3	-6	-2	-13
O=C(Nc1ccncc1)c1ccc2ncsc2c1	71*	-2	-5	-14	29
Cc1ccc(-c2cc3nc(-c4ccccc4)cc(N)n3n2)cc1	·	42*	62*	32	64
C[C@@H]1CN([C@H](C)CO)C(=O)c2cc(NC(=O)NC3CCCCC3)ccc2O[C@@H](C)CCCCO[C@@H]1CN(C)Cc1ccc(Cl)c(Cl)c1	6	·	·	·	·
Cc1noc(C)c1NC(=O)Nc1ccc2c(c1)C(=O)N([C@H](C)CO)C[C@@H](C)[C@@H](CN(C)Cc1ccc(C(F)(F)F)cc1)OCCCC[C@@H](C)O2	4	·	·	·	·
Nc1nnnn1CC(=O)N/N=C/c1ccccn1	·	2	98*	48	·
C[C@H](CO)N1C[C@H](C)[C@@H](CN(C)Cc2ccc(C(=O)O)cc2)Oc2ncc(C3=CCCCC3)cc2C1=O	-1	·	·	·	·
Fc1ccccc1/C=N/n1cc(-c2ccccc2)[nH]c1=S	54*	12	3	9	28
C[C@@H]1CN([C@@H](C)CO)C(=O)c2cccc(NC(=O)c3ccc(-c4nccs4)cc3)c2O[C@H]1CN(C)Cc1ccc(C(F)(F)F)cc1	-4	·	·	·	·
Cc1noc(C)c1C(=O)OCC(=O)c1cc(C)n(Cc2ccccc2Cl)c1C	28	41*	24	17	55
CO[C@@H]1CN(C)C(=O)c2cc(NC(=O)Nc3ccccc3F)ccc2OC[C@@H](C)N(C(C)=O)C[C@@H]1C	3	·	·	·	·
Cc1ccc(-c2cc(N)n(-c3ccc(F)cc3)n2)cc1	·	9	12	-5	100*
Cc1nc2c(-c3ccc(Cl)cc3)cnn2c(N)c1-c1ccc(F)cc1	-19	-3	-77	-74*	·
O=[N+]([O-])c1nn(-c2ccc3c(c2)OCCO3)n(O)c1=Nc1ccc(Cl)cc1	-55	-7	-84	-79*	-63
O=C(O)c1ccc(/C=N/Nc2cccc(C(F)(F)F)c2)cc1	88*	11	?	24	111*
O=C(Nc1ccccc1NC(=O)c1csnn1)c1csnn1	·	-1	-59	-46	·
COC(=O)Nc1sccc1C(=O)Nc1sccc1C(=O)OC	·	·	-66	-65*	2
O=C(/C=C/Nc1ccc(F)cc1Br)c1ccccc1	-53	·	-71	-66*	-57
COc1ccc(C(=O)NC(=S)Nc2ccccc2F)cc1	·	34*	40	7	45
Cc1ccc(CSc2ccc(-c3cccs3)nn2)cc1	·	·	-5	-5	109*
C[C@H](CO)N1C[C@H](C)[C@@H](CN(C)S(C)(=O)=O)Oc2ncc(-c3cccc(F)c3)cc2C1=O	1	·	·	·	·
SMILES	esBAF inh	Wnt act	HSF-1 act	HSF1 inhib	MITF TRPM1 HTS
Clc1ncccc1-c1nc2ccccc2s1	·	10	2	9	27
Nc1ccccc1SC(CC(=O)c1ccccc1)c1ccc([N+](=O)[O-])cc1 (stereo unspecified)	29	80*	·	·	·
COc1ccc(/C(N)=N/OC(=O)c2cccc([N+](=O)[O-])c2C)cc1OC	·	·	10	-4	11
COc1ccccc1-n1ccnc(SCC(=O)NC2CCCC2)c1=O	3	2	-2	-1	-7
CCCNC(=O)Nc1ccc2c(c1)C(=O)N(C)C[C@H](OC)[C@H](C)CN(C(=O)C1CCC1)[C@H](C)CO2	-2	·	·	·	·
CO[C@@H]1CN(C)C(=O)c2cc(NC(=O)c3cccc(F)c3)ccc2OC[C@H](C)N(C(C)=O)C[C@H]1C	5	·	·	·	·
C[C@H](CO)N1C[C@H](C)[C@H](CN(C)C(=O)Cc2ccccc2)OCCCC[C@H](C)Oc2ccc(NS(=O)(=O)c3cccs3)cc2C1=O	15	·	·	·	·
COc1ccc2nc(NC(=O)Nc3ccccc3)sc2c1	-29	56*!	31	7	68
CC(=O)N1[C@@H](CO)[C@H](c2ccccc2)[C@@H]1CN(C(=O)c1ccc(F)cc1)C(C)C	-1	·	·	·	·
Cc1cc(C)cc(OCCn2nnc3ccccc32)c1	26	4	33	10	88*
COc1ccc(NC(=O)Nc2ccc(F)cc2F)cc1	?	·	42	11	92*
O=C(/C=C/c1cnc2ccccc2n1)NC12CC3CC(CC(C3)C1)C2	-1	·	-76	-71*	10
O=C(C[C@@H]1CC[C@H]2[C@@H](COC[C@H](O)CN2CC2CC2)O1)NCC1CC1	-2	·	·	·	·
CCOC(=O)c1ccc(CC(=O)c2ccc(O)cc2O)o1	49*	·	-38	-39	-50
CCOc1ccc(N=C2Sc3nc4ccc(C)cc4cc3CN2CCOC)cc1	54*	-3	-1	1	6
O=[N+]([O-])c1cc(Cl)ccc1-c1nc(-c2ccccc2)no1	·	51*	95*	39	47
CO[C@H](C(=O)N(C)C[C@@H]1OCc2ccccc2-c2c(n(C)c3ccccc23)C(=O)N([C@H](C)CO)C[C@H]1C)c1ccccc1	7	·	·	·	·
Cc1ccc(-c2nc3ccc(C)cn3c2Cc2cccc(Cl)c2)cc1	·	15	·	·	·
CC(=O)Nc1cccc(NC(=O)C(=O)c2cn(CC(=O)N3CCCC3)c3ccccc23)c1	47*	·	·	·	·
NC(=O)c1ccc(NC(=O)CSc2cn(CC(=O)N3CCOCC3)c3ccccc23)cc1	-2	-1	-5	0	2
O=c1c2c(nc3cc(-c4ccc(F)cc4)[nH]n13)CCCC2	-50	·	-7	3	10
CC(c1ccc(F)cc1)n1c(Cn2ncc3ccccc3c2=O)n[nH]c1=S (stereo unspecified)	·	0	66*	35	15
COc1cccc(-c2cnc3c(c2)C(=O)N([C@@H](C)CO)C[C@H](C)[C@H](CN(C)Cc2ccc(C(=O)O)cc2)O3)c1	-3	·	·	·	·
CCc1cnc(N2[C@H](C#N)[C@@H](c3ccc(C#Cc4ccccc4F)cc3)[C@@H]2CO)s1	5	·	·	·	·
O=C(COc1ccc(F)c(Cl)c1)c1ccc[nH]1	38	6	93*	63	54
SMILES	esBAF inh	Wnt act	HSF-1 act	HSF1 inhib	MITF TRPM1 HTS
COCCNCC(=O)N1c2ccccc2Sc2ccccc21	-3	48*	-20	-7	·
CC(=O)n1cc(N(C(=O)CCl)c2ccc([N+](=O)[O-])cc2)c2ccccc21	·	3	75*	61	·
CC(C)c1ccc(C2CC(c3ccc(Br)cc3)=NN2C(N)=S)cc1 (stereo unspecified)	·	·	74*	48	47
O=C(NCC[C@@H]1CC[C@H](NS(=O)(=O)Cc2ccccc2)[C@H](CO)O1)C1CCOCC1	-3	·	·	·	·
COc1cccc(OC)c1-c1nn2c(-c3ccco3)nnc2s1	54*	·	11	-4	·
CN(C)CC(=O)N[C@@H]1CC[C@@H](CCNC(=O)Nc2ccc(F)cc2)O[C@H]1CO	8	·	·	·	·
CSc1ccccc1NC(=O)c1noc2c1CCC2	48*	-3	22	2	19
O=C(NCCc1c[nH]c2ccccc12)c1cc(Cl)c2c(c1)OCO2	47*	36*	48	24	113*

Source: PubChem BioAssay
